# Experimental data: PubChem BioAssay (EPA / NIEHS)
# Activity calls are given as the source filed them. The calls were made as follows: active = hit-call score of the fitted dose curve at least 0.9, where 1 is the maximum; inactive = score below 0.9.
# Columns and labels:
# Conditions in all cases: mRNA level, 48 h; actives raise or lower the signal
# [1] = read-out: Cytochrome P450 (CYP1A2), CYP1A2 (gene 1544); assay: LTEA_HepaRG_CYP1A2: Life Technologies and Expression Analysis (LTEA) Assay for Cytochrome P450 (CYP1A2) using HepaRG (AID 2283479)
# Method in brief: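 HepaRG, 48 h exposure, top 100 uM, half-log 8-pt, 0.5% DMSO vehicle, duplicates. Readout: TaqMan qRT-PCR of CYP1A2 mRNA, housekeeping-normalized (ACTB/GAPDH/POLR2A). Gain/loss fit relative to DMSO baseline.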
# [2] = read-out: cysteine-aspartic acid protease (CASP8), CASP8 (gene 841); assay: LTEA_HepaRG_CASP8: Life Technologies and Expression Analysis (LTEA) Assay for cysteine-aspartic acid protease (CASP8) using HepaRG (AID 2283480)
# Method in brief: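 Differentiated HepaRG cells in serum-free induction medium, 48 h exposure, eight-point half-log series from 100 uM in 0.5% DMSO, duplicates. CASP8 mRNA by qRT-PCR, normalized to ACTB, GAPDH, POLR2A; bidirectional fit versus DMSO.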
# [3] = read-out: Cytochrome P450 (CYP2B6), CYP2B6 (gene 1555); assay: LTEA_HepaRG_CYP2B6: Life Technologies and Expression Analysis (LTEA) Assay for Cytochrome P450 (CYP2B6) using HepaRG (AID 2283481)
# Method in brief: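 Read-out is CYP2B6 mRNA by TaqMan qRT-PCR, normalized to three housekeeping genes and fitted bidirectionally against 0.5% DMSO baseline. Human HepaRG cells received test chemicals for 48 h, top concentration 100 uM, half-log dilutions.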
# [4] = read-out: Cytochrome P450 2C19 (Homo sapiens) (UniProt P33261); assay: LTEA_HepaRG_CYP2C19: Life Technologies and Expression Analysis (LTEA) Assay for CYP2C19 using HepaRG (AID 2283482)
# Method in brief: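 HepaRG, 48 h chemical exposure, 8-pt half-log series from 100 uM in 0.5% DMSO, duplicates. Readout: CYP2C19 mRNA by TaqMan qRT-PCR, housekeeping-normalized. Bidirectional fit vs DMSO baseline; phenobarbital 1mM as induction control.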
# CYP2C8 (gene 1558) = assay: LTEA_HepaRG_CYP2C8: Life Technologies and Expression Analysis (LTEA) Assay for CYP2C8 using HepaRG (AID 2283483)
# Method in brief: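 Differentiated HepaRG cells in serum-free induction medium exposed 48 h in duplicate to 8 half-log concentrations from 100 uM in 0.5% DMSO. CYP2C8 mRNA by qRT-PCR normalized to ACTB, GAPDH, POLR2A; bidirectional fit versus DMSO.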
# CYP2C9 (gene 1559) = assay: LTEA_HepaRG_CYP2C9: Life Technologies and Expression Analysis (LTEA) Assay for CYP2C9 using HepaRG (AID 2283484)
# Method in brief: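 Differentiated human HepaRG cells in serum-free induction medium were exposed 48 h to chemicals in 8-point half-log series from 100 uM (0.5% DMSO), in duplicate. CYP2C9 mRNA was measured by qRT-PCR, normalized to ACTB/GAPDH/POLR2A, with bidirectional fitting versus DMSO.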
# CYP2E1 (gene 1571) = assay: LTEA_HepaRG_CYP2E1: Life Technologies and Expression Analysis (LTEA) Assay for CYP2E1 using HepaRG (AID 2283485)
# Method in brief: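 Differentiated HepaRG cells were treated in duplicate for 48 h with chemicals in 0.5% DMSO, from 100 uM downward in half-log dilutions. RNA was then analysed by qRT-PCR for CYP2E1 induction or loss.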
# CYP4A11 (gene 1579) = assay: LTEA_HepaRG_CYP4A11: Life Technologies and Expression Analysis (LTEA) Assay for CYP4A11 using HepaRG (AID 2283486)
# Method in brief: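 CYP4A11 transcript levels were quantified by TaqMan qRT-PCR after HepaRG human liver cells were treated for 48 hours with test chemicals (top 100 uM, half-log dilutions, 0.5% DMSO). Gain or loss of signal was fitted relative to DMSO.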
# [5] = read-out: Cytochrome P450 3A4 (Homo sapiens) (UniProt P08684); assay: LTEA_HepaRG_CYP3A4: Life Technologies and Expression Analysis (LTEA) Assay for CYP3A4 using HepaRG (AID 2283487)
# Method in brief: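 In a human hepatic line (HepaRG), duplicate wells were treated 48 h with up to 100 uM chemical in half-log dilutions. Endpoint: CYP3A4 mRNA induction or loss relative to 0.5% DMSO vehicle, by qRT-PCR.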
# [6] = read-out: Pro-epidermal growth factor (Homo sapiens) (UniProt P01133); assay: LTEA_HepaRG_EGF: Life Technologies and Expression Analysis (LTEA) Assay for Epidermal growth factor (EGF) using HepaRG (AID 2283489)
# Method in brief: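 qRT-PCR readout of EGF transcript after 48 h chemical exposure of HepaRG cells; eight concentrations from 100 uM down in half-log steps, duplicate wells, 0.5% DMSO vehicle. Bidirectional curve fitting against DMSO baseline.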
# [7] = read-out: Early growth response protein 1 (EGR1) transcription factor, EGR1 (gene 1958); assay: LTEA_HepaRG_EGR1: Life Technologies and Expression Analysis (LTEA) Assay for Early growth response protein 1 (EGR1) transcription factor using HepaRG (AID 2283490)
# Method in brief: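 Differentiated HepaRG cells in serum-free induction medium exposed 48 hours, duplicate, to 8 half-log concentrations up to 100 uM in 0.5% DMSO. EGR1 mRNA measured by TaqMan qRT-PCR, normalized to ACTB, GAPDH, POLR2A; bidirectional fit versus DMSO.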
# [8] = read-out: Ezrin (EZR), EZR (gene 7430); assay: LTEA_HepaRG_EZR: Life Technologies and Expression Analysis (LTEA) Assay for Ezrin (EZR) using HepaRG (AID 2283491)
# Method in brief: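 Gain or loss of EZR mRNA is scored relative to 0.5% DMSO in human HepaRG cultures treated 48 h with test chemicals in duplicate, eight half-log concentrations from 100 uM.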
# CYP3A5 (gene 1577) = assay: LTEA_HepaRG_CYP3A5: Life Technologies and Expression Analysis (LTEA) Assay for CYP3A5 using HepaRG (AID 2283493)
# Method in brief: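 mRNA induction or loss of CYP3A5 assessed in HepaRG after 48 h dosing, 100 uM top concentration, duplicate wells; TaqMan qRT-PCR with ACTB, GAPDH, POLR2A normalization; 0.5% DMSO as negative control.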
# [9] = read-out: Fatty Acid-Binding Protein 1 (FABP1), FABP1 (gene 2168); assay: LTEA_HepaRG_FABP1: Life Technologies and Expression Analysis (LTEA) Assay for Fatty Acid-Binding Protein 1 (FABP1) using HepaRG (AID 2283494)
# Method in brief: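 Differentiated human HepaRG cells exposed 48 h in serum-free induction medium to eight half-log concentrations up to 100 uM (0.5% DMSO), duplicate. FABP1 mRNA by qRT-PCR, normalised to ACTB, GAPDH, POLR2A; bidirectional fitting against DMSO.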
# [10] = read-out: Cytochrome P450 7A1 (Homo sapiens) (UniProt P22680); assay: LTEA_HepaRG_CYP7A1: Life Technologies and Expression Analysis (LTEA) Assay for Cytochrome P450 7A1 (CYP7A1) using HepaRG (AID 2283496)
# Method in brief: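 Gene expression endpoint in human HepaRG liver cells treated for 48 h with test chemicals (up to 100 uM, 0.5% DMSO). Values come from bidirectional concentration-response fitting versus DMSO.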
# [11] = read-out: Cytochrome P450 3A7 (Homo sapiens) (UniProt P24462); assay: LTEA_HepaRG_CYP3A7: Life Technologies and Expression Analysis (LTEA) Assay for CYP3A7 using HepaRG (AID 2283492)
# Method in brief: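 CYP3A7 transcript levels were read by TaqMan qRT-PCR on Fluidigm arrays after 48 h chemical exposure of human HepaRG cells, with housekeeping-gene normalisation. Eight half-log concentrations up to 100 uM in 0.5% DMSO were tested in duplicate.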
# [12] = read-out: Glutathione S-Transferase (GSTA2), GSTA2 (gene 2939); assay: LTEA_HepaRG_GSTA2: Life Technologies and Expression Analysis (LTEA) Assay for Glutathione S-Transferase (GSTA2) using HepaRG (AID 2283497)
# Method in brief: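 Differentiated human HepaRG cells were exposed in duplicate for 48 h in serum-free induction medium, 8 points from 100 uM top in half-log steps, 0.5% DMSO. GSTA2 mRNA was measured by TaqMan qRT-PCR, normalized to ACTB, GAPDH and POLR2A; bidirectional fit versus DMSO.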
# [13] = read-out: Cytochrome P450 4A22 (Homo sapiens) (UniProt Q5TCH4); assay: LTEA_HepaRG_CYP4A22: Life Technologies and Expression Analysis (LTEA) Assay for Cytochrome P450 4A22 (CYP4A22) using HepaRG (AID 2283495)
# Method in brief: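 HepaRG, 48 h post-plating -> serum-free induction medium; dosed 48 h, duplicate, 8 conc. (100 uM top, half-log), 0.5% DMSO. Readout: CYP4A22 mRNA by qRT-PCR, ACTB/GAPDH/POLR2A normalization; gain/loss fit relative to DMSO.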
# [14] = read-out: DNA damage-inducible transcript 3 (DDIT3), DDIT3 (gene 1649); assay: LTEA_HepaRG_DDIT3: Life Technologies and Expression Analysis (LTEA) Assay for DNA damage-inducible transcript 3 (DDIT3) using HepaRG (AID 2283488)
# Method in brief: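 Changes in DDIT3 transcript, in either direction relative to 0.5% DMSO vehicle, were quantified by TaqMan qRT-PCR after 48 h chemical exposure of HepaRG cells at 8 concentrations, maximum 100 uM.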
# Sequence of Cytochrome P450 2C19 (Homo sapiens) (P33261 whole entry, looked up): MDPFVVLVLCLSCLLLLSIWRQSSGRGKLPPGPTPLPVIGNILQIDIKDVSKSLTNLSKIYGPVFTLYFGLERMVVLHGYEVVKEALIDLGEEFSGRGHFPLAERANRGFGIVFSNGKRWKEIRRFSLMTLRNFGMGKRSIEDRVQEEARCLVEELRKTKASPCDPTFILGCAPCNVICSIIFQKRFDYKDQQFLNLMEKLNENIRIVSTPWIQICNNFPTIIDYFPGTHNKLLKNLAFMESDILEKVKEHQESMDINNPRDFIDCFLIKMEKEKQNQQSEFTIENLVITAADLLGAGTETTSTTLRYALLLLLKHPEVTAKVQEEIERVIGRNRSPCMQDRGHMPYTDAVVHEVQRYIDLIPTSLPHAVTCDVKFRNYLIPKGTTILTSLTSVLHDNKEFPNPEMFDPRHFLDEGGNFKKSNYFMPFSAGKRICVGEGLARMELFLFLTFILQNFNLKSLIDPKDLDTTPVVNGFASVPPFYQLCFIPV
# Sequence of Cytochrome P450 3A7 (Homo sapiens) (P24462 whole entry, looked up): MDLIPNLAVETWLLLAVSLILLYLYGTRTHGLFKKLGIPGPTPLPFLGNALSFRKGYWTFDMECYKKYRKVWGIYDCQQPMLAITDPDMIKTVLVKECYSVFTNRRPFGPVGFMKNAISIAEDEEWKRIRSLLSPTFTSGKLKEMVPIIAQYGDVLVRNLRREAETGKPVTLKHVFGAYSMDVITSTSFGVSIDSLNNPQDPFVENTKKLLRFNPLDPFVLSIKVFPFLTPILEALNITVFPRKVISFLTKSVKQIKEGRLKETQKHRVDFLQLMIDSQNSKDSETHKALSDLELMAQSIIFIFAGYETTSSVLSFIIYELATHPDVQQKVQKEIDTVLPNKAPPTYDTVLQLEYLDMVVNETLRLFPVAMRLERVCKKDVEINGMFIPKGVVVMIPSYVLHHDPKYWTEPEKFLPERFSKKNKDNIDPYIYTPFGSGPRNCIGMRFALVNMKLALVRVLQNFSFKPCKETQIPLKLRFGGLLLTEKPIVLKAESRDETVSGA
# Sequence of Cytochrome P450 3A4 (Homo sapiens) (P08684 whole entry, looked up): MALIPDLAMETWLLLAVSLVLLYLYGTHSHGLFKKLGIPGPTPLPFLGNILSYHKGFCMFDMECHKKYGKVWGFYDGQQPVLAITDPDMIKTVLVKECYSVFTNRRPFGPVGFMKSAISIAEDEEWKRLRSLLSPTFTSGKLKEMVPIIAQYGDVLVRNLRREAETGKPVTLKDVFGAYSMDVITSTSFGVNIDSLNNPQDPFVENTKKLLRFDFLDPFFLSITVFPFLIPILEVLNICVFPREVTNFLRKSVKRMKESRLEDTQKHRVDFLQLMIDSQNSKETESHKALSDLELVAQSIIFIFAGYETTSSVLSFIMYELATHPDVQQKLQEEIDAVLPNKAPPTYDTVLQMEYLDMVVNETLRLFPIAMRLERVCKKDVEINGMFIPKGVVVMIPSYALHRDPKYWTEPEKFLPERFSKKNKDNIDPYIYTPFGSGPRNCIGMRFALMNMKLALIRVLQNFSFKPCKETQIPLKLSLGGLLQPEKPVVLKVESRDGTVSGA
structure (smiles),measurement,setting,value
CCCCOCCO,outcome,[1],inactive
same,outcome,[2],inactive
same,outcome,[3],inactive
same,outcome,[4],inactive
same,outcome,CYP2C8 (gene 1558),inactive
same,outcome,CYP2C9 (gene 1559),inactive
same,outcome,CYP2E1 (gene 1571),inactive
same,outcome,CYP4A11 (gene 1579),inactive
same,outcome,[5],inactive
same,outcome,[6],inactive
same,outcome,[7],inactive
same,outcome,[8],inactive
same,outcome,CYP3A5 (gene 1577),inactive
same,outcome,[9],inactive
same,outcome,[10],inactive
CCCCCCCCOC(=O)CCCCCCCCC(=O)OCCCCCCCC,AC50,[1],29.9 µM (active)
same,outcome,[2],inactive
same,outcome,[3],inactive
same,outcome,[4],inactive
same,outcome,CYP2C8 (gene 1558),inactive
same,outcome,CYP2C9 (gene 1559),inactive
same,outcome,CYP2E1 (gene 1571),inactive
same,outcome,CYP4A11 (gene 1579),inactive
same,outcome,[5],inactive
same,outcome,[6],inactive
same,outcome,[7],inactive
same,outcome,[8],inactive
same,outcome,[11],inactive
same,outcome,CYP3A5 (gene 1577),inactive
same,outcome,[9],inactive
same,outcome,[10],inactive
same,outcome,[12],inactive
OC1CCCCC1,outcome,[1],inactive
same,outcome,[2],inactive
same,outcome,[3],inactive
same,outcome,[4],inactive
same,outcome,CYP2C8 (gene 1558),inactive
same,outcome,CYP2C9 (gene 1559),inactive
same,outcome,CYP2E1 (gene 1571),inactive
same,outcome,CYP4A11 (gene 1579),inactive
same,outcome,[5],inactive
same,outcome,[6],inactive
same,outcome,[7],inactive
same,outcome,[8],inactive
same,outcome,[11],inactive
same,outcome,CYP3A5 (gene 1577),inactive
same,outcome,[9],inactive
same,outcome,[10],inactive
same,outcome,[12],inactive
NC(=O)N1C(=O)C(C(=O)c2cc(Cl)cs2)c2cc(F)c(Cl)cc21 (centres undefined),AC50,[1],4.16 µM (active)
same,AC50,[2],19.2 µM (active)
same,AC50,[3],16.3 µM (active)
same,AC50,[4],22.4 µM (active)
same,AC50,CYP2C8 (gene 1558),50 µM (active)
same,AC50,CYP2C9 (gene 1559),22.4 µM (active)
same,AC50,CYP2E1 (gene 1571),13.2 µM (active)
same,AC50,[5],24.6 µM (active)
same,AC50,[6],50 µM (active)
same,AC50,[7],79.3 µM (active)
same,outcome,[8],inactive
same,AC50,CYP3A5 (gene 1577),13 µM (active)
same,AC50,[13],24.1 µM (active)
same,AC50,[10],16.6 µM (active)
same,AC50,[12],19.5 µM (active)
CCN(CC)CCNc1ccc(CNC=O)c2sc3ccc(OC)cc3c(=O)c12,outcome,[1],inactive
same,AC50,[2],50 µM (active)
same,AC50,[3],7.58 µM (active)
same,outcome,[4],inactive
same,outcome,CYP2C8 (gene 1558),inactive
same,AC50,CYP2C9 (gene 1559),16.8 µM (active)
same,AC50,CYP2E1 (gene 1571),12.8 µM (active)
same,AC50,CYP4A11 (gene 1579),26 µM (active)
same,AC50,[5],50 µM (active)
same,outcome,[6],inactive
same,AC50,[7],88.2 µM (active)
same,AC50,[8],76.2 µM (active)
same,AC50,[11],3.36 µM (active)
same,AC50,CYP3A5 (gene 1577),50 µM (active)
same,AC50,[9],21.5 µM (active)
same,AC50,[10],21.7 µM (active)
CCCCCCCC(=O)O,outcome,[1],inactive
same,outcome,[2],inactive
same,outcome,[3],inactive
same,outcome,[4],inactive
same,outcome,CYP2C8 (gene 1558),inactive
same,outcome,CYP2C9 (gene 1559),inactive
same,outcome,CYP2E1 (gene 1571),inactive
same,outcome,CYP4A11 (gene 1579),inactive
same,outcome,[6],inactive
same,outcome,[7],inactive
same,outcome,[8],inactive
same,outcome,CYP3A5 (gene 1577),inactive
same,outcome,[9],inactive
same,outcome,[10],inactive
CC1=C(/C=C/C(C)=C/C=C/C(C)=C/C(=O)O)C(C)(C)CCC1,AC50,[1],1.75 µM (active)
same,outcome,[2],inactive
same,AC50,[3],6.58 µM (active)
same,AC50,[4],27 µM (active)
same,outcome,CYP2C8 (gene 1558),inactive
same,outcome,CYP2C9 (gene 1559),inactive
same,AC50,CYP2E1 (gene 1571),20.8 µM (active)
same,AC50,CYP4A11 (gene 1579),4.34 µM (active)
same,outcome,[14],inactive
same,AC50,[6],28 µM (active)
same,outcome,[7],inactive
same,AC50,[8],0.495 µM (active)
same,outcome,CYP3A5 (gene 1577),inactive
same,AC50,[9],13.6 µM (active)
same,AC50,[10],29.6 µM (active)
